According to ChEMBL document CHEMBL3988442, “University of Dundee, Small-Polar-MMV Screening Library” (2021):

Target: AMP-activated protein kinase, AMPK (Homo sapiens) (UniProt P54646+O43741+P54619+Q9UGJ0+Q9Y478+Q13131+Q9UGI9)
Assay: AMP-dependent Kinase enzyme assay. An in vitro enzyme assay that detects ADP turnover that is directly proportional to AMPK activity. This uses naive AMPK that is activated during the assay with MK-8722
Format: functional
Design: scale not given: direction of the effect not stated beside the values
Conditions: 30 µM

Row | SMILES | Percent Effect
1 | CN(C)c1ccc(C(=O)Nc2ccn(Cc3ccccn3)n2)cn1 | 18.9%
2 | CCn1ncnc1C1CC(=O)NCc2nc(N)sc21 (centres undefined) | -18.1%
3 | O=C(CCC1CCCO1)NCCN1CCCCC1 (centres undefined) | -1.67%
4 | c1ccc(C2Cn3ccnc3CN2Cc2ncc[nH]2)cc1 (centres undefined) | 11.3%
5 | Cc1ccc(F)c2c1CCCN2CC(=O)NC1CCS(=O)(=O)C1 (centres undefined) | 3.51%
6 | O=C(CCn1cccn1)NCCOc1cccc(Cl)c1 | -3.1%
7 | C1=C(CNC2CCc3ncnn3C2)COc2ccccc21 (centres undefined) | 10.9%
8 | CCC[C@H]1CN(c2cncc(C(=O)N3CCCCC3)n2)C[C@@H]1N(C)C | 14.2%
9 | CC(C)COc1cncc(N2CCCC(CC(N)=O)C2)n1 (centres undefined) | 10.7%
10 | CC(C)OCCS(=O)(=O)N1CCN(Cc2ccco2)CC1 | -2.52%
11 | CCNC(=O)[C@@H]1C[C@H](N)CN1c1cc(C(F)(F)F)nc(N(C)C)n1 | -12%
12 | CCNC(=O)c1ccnc(CC2COc3c(cccc3OC)C2)c1 (centres undefined) | -3.13%
13 | CCOC(=O)C1(O)CCN(C(=O)Nc2cccc(CC)c2)CC1 | -6.62%
14 | Cc1cccc(C)c1NC(=O)NCC1CCCN(C2CCOCC2)C1 (centres undefined) | 5.67%
15 | Cc1ccc(-c2noc(C3CCN3C(=O)c3ccc(=O)[nH]n3)n2)s1 (centres undefined) | 19.2%
16 | COCCOCC(=O)Nc1nc2c(OC)cc(F)cc2s1 | 3.08%
17 | CN(Cc1noc(C2CC2)n1)C1CCN(CCn2cccn2)C1 (centres undefined) | 5.76%
18 | Cc1nc(C)c(C(=O)N2CCc3c(C)cccc32)o1 | 4.71%
19 | CN(C)c1cccc(C(=O)N2CCn3c(nnc3C3CC3)C2)c1 | -2.33%
20 | Cc1nn(C)c(C)c1-c1ccc(=O)n(C(C)C(=O)NC2CC2)n1 (centres undefined) | 9.59%

Row | SMILES | Percent Effect
21 | COc1ncccc1C(=O)NCCn1cnc(C)cc1=O | -2.02%
22 | Cc1cc(C)n2cc(CN3CCC(N4CCN(C)C4=O)CC3)nc2n1 | 5.03%
23 | CC(C)(C)OC(=O)N(CCNS(=O)(=O)N1CCOCC1)C1CC1 | 8.24%
24 | CCCC(=O)NC1CCCN(Cc2cccs2)C1 (centres undefined) | 5.79%
25 | Cc1cc(C)cc(-n2ncc3c2CCCC3N)c1 (centres undefined) | 15.1%
26 | CN([C@@H]1CC[C@@H](N2CCCC2)[C@@H]1O)S(=O)(=O)c1ccccc1 | -6.19%
27 | Cc1cc(C2CCCN(Cc3nc(Cc4ccccc4)no3)C2)n[nH]1 (centres undefined) | 3.74%
28 | Cn1cc(CC(=O)N2CCCC(c3ccn[nH]3)C2)cn1 (centres undefined) | -1.05%
29 | Cc1ccc(C(=O)NCc2cc(F)ccc2N2CCCN(C)CC2)o1 | 9.19%
30 | COC(=O)NCC(=O)N1CCCn2nc(CN3CC[C@H](F)C3)cc2C1 | 5.46%
31 | N[C@H]1CN(C(=O)c2ccc3[nH]c(=O)c(=O)[nH]c3c2)C[C@@H]1c1ccccc1 | 3.24%
32 | Cn1cnc(S(=O)(=O)N2CCCCc3ccccc32)c1 | -0.149%
33 | Cc1nn(C)c(C)c1-c1ccc(=O)n(C(C)C(=O)NC2CCCC2)n1 (centres undefined) | 9.03%
34 | Cc1nc(C(NS(=O)(=O)N(C)C)c2ccccc2F)no1 (centres undefined) | -2.57%
35 | CCc1nc(C)c(CN2CCOC(CCCC(C)C)C2)[nH]1 (centres undefined) | -6.7%
36 | CN(C)CCN(Cc1ccc(Cl)cc1)C(=O)c1ccn(C)c(=O)c1 | 6.12%
37 | Cc1cc(CN(C)C(C(=O)O)c2ccc(C(C)(C)C)cc2)on1 (centres undefined) | 8.61%
38 | O=C(NCc1nnc2n1CCC2)c1cn(-c2cccc(Br)c2)nn1 | 2.86%
39 | Cc1cc(CC(=O)NC2CCCN(c3ccccc3Cl)C2=O)n[nH]1 (centres undefined) | 4.62%
